Assay results reported in PMC8384837, “Expanding the binding specificity for RNA recognition by a PUF domain”.
Changes are numbered by the printed parent chain.

How the values were obtained:
Assay in all cases: yeast three-hybrid, YBZ-1, SC-Leu-His + 0.5 mM 3-AT, 4 days
Conditions in all cases: tags: N-Gal4 AD-HA kept; label: inside an RPR1-promoter hybrid RNA with tandem MS2 sites; ssRNA
PUM1 PUF domain R1-KGN = PUM1 PUF domain R1-KGN (Homo sapiens, UniProt Q14671 828-1176, S863K;R864G;Q867N)
Outline: (§1)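 Pumilio-1 PUF domain libraries, randomized at the three base-contacting residues of each repeat, were co-expressed with matching RNA elements from a centromeric plasmid in strain YBZ-1, which carries a LexA–MS2 coat fusion and a HIS3 reporter. Transformants grew for four days on SC-Leu (input) or on SC-Leu-His + 0.5 mM 3-AT (selection), and the repeat regions were PCR-amplified and Illumina-sequenced. The interaction score is the log change in variant frequency from input to selection. That logarithm is base 2, with a pseudocount of 1 where a variant was absent.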

PUM1 PUF domain R8-CFK = PUM1 PUF domain R8-CFK (Homo sapiens, UniProt Q14671 828-1176, N1122C;Y1123F;Q1126K)
Outline: as §1

PUM1 PUF domain R8-PWR = PUM1 PUF domain R8-PWR (Homo sapiens, UniProt Q14671 828-1176, N1122P;Y1123W;Q1126R)
Outline: as §1

PUM1 PUF domain R8-KHY = PUM1 PUF domain R8-KHY (Homo sapiens, UniProt Q14671 828-1176, N1122K;Y1123H;Q1126Y)
Outline: as §1

PUM1 PUF domain R5-DWV = PUM1 PUF domain R5-DWV (Homo sapiens, UniProt Q14671 828-1176, C1007D;R1008W;Q1011V)
Outline: as §1

PUM1 PUF domain R7-QFY = PUM1 PUF domain R7-QFY (Homo sapiens, UniProt Q14671 828-1176, S1079Q;N1080F;E1083Y)
Outline: as §1

PUM1 PUF domain R3-FWG = PUM1 PUF domain R3-FWG (Homo sapiens, UniProt Q14671 828-1176, C935F;R936W;Q939G)
Outline: as §1

PUM1 PUF domain R3-YRR = PUM1 PUF domain R3-YRR (Homo sapiens, UniProt Q14671 828-1176, C935Y;Q939R)
Outline: as §1

PUM1 PUF domain R3-LNG = PUM1 PUF domain R3-LNG (Homo sapiens, UniProt Q14671 828-1176, C935L;R936N;Q939G)
Outline: as §1

PUM1 PUF domain R4-GCG = PUM1 PUF domain R4-GCG (Homo sapiens, UniProt Q14671 828-1176, N971G;H972C;Q975G)
Outline: as §1

PUM1 PUF domain R4-SHP = PUM1 PUF domain R4-SHP (Homo sapiens, UniProt Q14671 828-1176, N971S;Q975P)
Outline: as §1

PUM1 PUF domain R7-NRR = PUM1 PUF domain R7-NRR (Homo sapiens, UniProt Q14671 828-1176, S1079N;N1080R;E1083R)
Outline: as §1

PUM1 PUF domain R5-AGR = PUM1 PUF domain R5-AGR (Homo sapiens, UniProt Q14671 828-1176, C1007A;R1008G;Q1011R)
Outline: as §1

PUM1 PUF domain R2-ARP = PUM1 PUF domain R2-ARP (Homo sapiens, UniProt Q14671 828-1176, N899A;Y900R;Q903P)
Outline: as §1

PUM1 PUF domain R3-SCD = PUM1 PUF domain R3-SCD (Homo sapiens, UniProt Q14671 828-1176, C935S;R936C;Q939D)
Outline: as §1

PUM1 PUF domain R3-FRC = PUM1 PUF domain R3-FRC (Homo sapiens, UniProt Q14671 828-1176, C935F;Q939C)
Outline: as §1

PUM1 PUF domain R4-SRY = PUM1 PUF domain R4-SRY (Homo sapiens, UniProt Q14671 828-1176, N971S;H972R;Q975Y)
Outline: as §1

PUM1 PUF domain R6-CFH = target: T1, PUM1 PUF domain R6-CFH (Homo sapiens, UniProt Q14671 828-1176, N1043C;Y1044F;Q1047H)
T1 sequence: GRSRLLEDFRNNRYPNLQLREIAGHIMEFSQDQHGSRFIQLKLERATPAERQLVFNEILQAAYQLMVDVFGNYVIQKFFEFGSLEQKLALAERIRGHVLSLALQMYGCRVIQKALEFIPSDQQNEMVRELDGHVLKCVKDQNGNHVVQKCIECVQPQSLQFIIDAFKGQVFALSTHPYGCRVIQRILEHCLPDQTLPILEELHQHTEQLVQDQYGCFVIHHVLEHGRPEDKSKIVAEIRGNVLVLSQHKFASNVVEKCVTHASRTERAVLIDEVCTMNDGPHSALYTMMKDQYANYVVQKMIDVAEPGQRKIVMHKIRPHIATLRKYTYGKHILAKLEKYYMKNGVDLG
Outline: as §1

PUM1 PUF domain R6-LYG = target: T2, PUM1 PUF domain R6-LYG (Homo sapiens, UniProt Q14671 828-1176, N1043L;Q1047G)
T2 sequence: T1 sequence with C216L, F217Y, H220G
Outline: as §1

PUM1 PUF domain R3-DRQ = PUM1 PUF domain R3-DRQ (Homo sapiens, UniProt Q14671 828-1176, C935D)
Outline: as §1

Sequence: GGCUAGAACUAGUGGAUCCCCCGGCGCCCGGCGGCUCGAGCCCGGGUAAGUGUAAAUUGUCUGCAUGCCGCCGGGCGCCAUGCCUGCAGGUCGACUCUAGAAAACAUG
- binding signal (PUM1 PUF domain R1-KGN): 4.31 log2 enrichment (interaction score)

Sequence: GGCUAGAACUAGUGGAUCCCCCGGCGCCCGGCGGCUCGAGCCCGGGUAAGCGUAAAUAGUCUGCAUGCCGCCGGGCGCCAUGCCUGCAGGUCGACUCUAGAAAACAUG
- binding signal (PUM1 PUF domain R8-CFK): 4.21 log2 enrichment (interaction score)
- binding signal (PUM1 PUF domain R8-PWR): 4.3 log2 enrichment (interaction score)
- binding signal (PUM1 PUF domain R8-KHY): 4.22 log2 enrichment (interaction score)

Sequence: GGCUAGAACUAGUGGAUCCCCCGGCGCCCGGCGGCUCGAGCCCGGGUAAGUGUGAAUAGUCUGCAUGCCGCCGGGCGCCAUGCCUGCAGGUCGACUCUAGAAAACAUG
- binding signal (PUM1 PUF domain R5-DWV): 3.79 log2 enrichment (interaction score)

Sequence: GGCUAGAACUAGUGGAUCCCCCGGCGCCCGGCGGCUCGAGCCCGGGUAAGUUUAAAUAGUCUGCAUGCCGCCGGGCGCCAUGCCUGCAGGUCGACUCUAGAAAACAUG
- binding signal (PUM1 PUF domain R7-QFY): 2.24 log2 enrichment (interaction score)

Sequence: GGCUAGAACUAGUGGAUCCCCCGGCGCCCGGCGGCUCGAGCCCGGGUAAGUGUAAUUAGUCUGCAUGCCGCCGGGCGCCAUGCCUGCAGGUCGACUCUAGAAAACAUG
- binding signal (PUM1 PUF domain R3-FWG): 4.85 log2 enrichment (interaction score)
- binding signal (PUM1 PUF domain R3-YRR): 0.22 log2 enrichment (interaction score)
- binding signal (PUM1 PUF domain R3-LNG): 1.7 log2 enrichment (interaction score)

Sequence: GGCUAGAACUAGUGGAUCCCCCGGCGCCCGGCGGCUCGAGCCCGGGUAAGUGUACAUAGUCUGCAUGCCGCCGGGCGCCAUGCCUGCAGGUCGACUCUAGAAAACAUG
- binding signal (PUM1 PUF domain R4-GCG): 1.07 log2 enrichment (interaction score)
- binding signal (PUM1 PUF domain R4-SHP): 5.25 log2 enrichment (interaction score)

Sequence: GGCUAGAACUAGUGGAUCCCCCGGCGCCCGGCGGCUCGAGCCCGGGUAAGUCUAAAUAGUCUGCAUGCCGCCGGGCGCCAUGCCUGCAGGUCGACUCUAGAAAACAUG
- binding signal (PUM1 PUF domain R7-NRR): 4.05 log2 enrichment (interaction score)

Sequence: GGCUAGAACUAGUGGAUCCCCCGGCGCCCGGCGGCUCGAGCCCGGGUAAGUGUUAAUAGUCUGCAUGCCGCCGGGCGCCAUGCCUGCAGGUCGACUCUAGAAAACAUG
- binding signal (PUM1 PUF domain R5-AGR): 0.84 log2 enrichment (interaction score)

Sequence: GGCUAGAACUAGUGGAUCCCCCGGCGCCCGGCGGCUCGAGCCCGGGUAAGUGUAAAAAGUCUGCAUGCCGCCGGGCGCCAUGCCUGCAGGUCGACUCUAGAAAACAUG
- binding signal (PUM1 PUF domain R2-ARP): 4.42 log2 enrichment (interaction score)

Sequence: GGCUAGAACUAGUGGAUCCCCCGGCGCCCGGCGGCUCGAGCCCGGGUAAGUGUAAGUAGUCUGCAUGCCGCCGGGCGCCAUGCCUGCAGGUCGACUCUAGAAAACAUG
- binding signal (PUM1 PUF domain R3-FWG): 7.02 log2 enrichment (interaction score)
- binding signal (PUM1 PUF domain R3-YRR): 4.01 log2 enrichment (interaction score)
- binding signal (PUM1 PUF domain R3-SCD): 5.61 log2 enrichment (interaction score)
- binding signal (PUM1 PUF domain R3-LNG): 3.21 log2 enrichment (interaction score)
- binding signal (PUM1 PUF domain R3-FRC): 4.65 log2 enrichment (interaction score)

Sequence: GGCUAGAACUAGUGGAUCCCCCGGCGCCCGGCGGCUCGAGCCCGGGUAAGUGUAUAUAGUCUGCAUGCCGCCGGGCGCCAUGCCUGCAGGUCGACUCUAGAAAACAUG
- binding signal (PUM1 PUF domain R4-GCG): 2.61 log2 enrichment (interaction score)
- binding signal (PUM1 PUF domain R4-SRY): 0.46 log2 enrichment (interaction score)
- binding signal (PUM1 PUF domain R4-SHP): 5.36 log2 enrichment (interaction score)

Sequence: GGCUAGAACUAGUGGAUCCCCCGGCGCCCGGCGGCUCGAGCCCGGGUAAGUGUCAAUAGUCUGCAUGCCGCCGGGCGCCAUGCCUGCAGGUCGACUCUAGAAAACAUG
- binding signal (PUM1 PUF domain R5-AGR): 3.47 log2 enrichment (interaction score)

Sequence: GGCUAGAACUAGUGGAUCCCCCGGCGCCCGGCGGCUCGAGCCCGGGUAAGUGAAAAUAGUCUGCAUGCCGCCGGGCGCCAUGCCUGCAGGUCGACUCUAGAAAACAUG
- binding signal (PUM1 PUF domain R6-CFH): 4.34 log2 enrichment (interaction score)

Sequence: GGCUAGAACUAGUGGAUCCCCCGGCGCCCGGCGGCUCGAGCCCGGGUAAGUGUAAAUAGUCUGCAUGCCGCCGGGCGCCAUGCCUGCAGGUCGACUCUAGAAAACAUG
- binding signal (PUM1 PUF domain R6-LYG): 4.49 log2 enrichment (interaction score)
- binding signal (PUM1 PUF domain R5-DWV): 2.8 log2 enrichment (interaction score)
- binding signal (PUM1 PUF domain R4-GCG): 2.71 log2 enrichment (interaction score)
- binding signal (PUM1 PUF domain R5-AGR): 0.53 log2 enrichment (interaction score)
- binding signal (PUM1 PUF domain R7-QFY): 4.21 log2 enrichment (interaction score)
- binding signal (PUM1 PUF domain R3-FWG): 4.7 log2 enrichment (interaction score)
- binding signal (PUM1 PUF domain R6-CFH): 2.76 log2 enrichment (interaction score)
- binding signal (PUM1 PUF domain R3-DRQ): 4.43 log2 enrichment (interaction score)
- binding signal (PUM1 PUF domain R4-SRY): 5.27 log2 enrichment (interaction score)
- binding signal (PUM1 PUF domain R8-PWR): 4.27 log2 enrichment (interaction score)
